# DT40 TDP1 no CPT: qHTS for Inhibitors of human tyrosyl-DNA phosphodiesterase 1 (TDP1): qHTS in cells in absence of CPT; hit rate 15% among 420,000; Potency, µM (top dose mostly 46.2 µM), usual class: inhibitors; AID 686978, 2013; DT40 Tdp1-/- hTDP1 cells, no CPT, ATP luminescence, 48 h; also: nearly all actives have a fitted effect of over 55% in size
#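 Camptothecin absent (DMSO only). Human TDP1-complemented DT40 knockout cells, 400 cells/well, 37 °C for minimum 48 hr; ATP measured via CellTiter-Glo, 30 min dark incubation, luminescence.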
# HepG2 viability: kills HepG2 cells in TGF-b inhibitor counter-screen; AID 588856; HepG2 CAGA-GFP viability, ATP luminescence, 18 h; hit rate 0.76% among 410,000; Potency, µM (series often up to 46.1 µM), usual class: cytotoxic
#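 HepG2 CAGA-GFP cells (1000/well, DMEM with 1% FBS) received compound, then TGF-beta at 500 pg/mL final, and were incubated 18 hours at 37 degrees C. Viability was read by CellTiter-Glo luminescence. Media-only wells were set as complete cell-killing and DMSO as no toxicity.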
# IL1B secr inh: blocks inflammasome-driven IL-1 beta release | hit rate 4.7% among 360,000 | activity change, % at 57.5 µM | THP-1 LPS/ATP IL-1B secretion, AlphaLISA, 16 h; hits give low values; in the data active = activity change below about -50%; inconclusive = mostly about -30% to -49%
#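 Secreted IL-1B measured by AlphaLISA bead assay after 16 h compound exposure of THP-1 cells; compounds (final up to 57.5 uM) added 1 h before LPS (250 ng/mL) and ATP (1.25 mM) stimulation; lower signal means less secretion.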
# TGFb SMAD3 inh: inhibitors of TGF-b signaling; Potency, µM (top dose mostly 46.1 µM), actives largely listed as inhibitors; hit rate 1.2% among 410,000; HepG2 CAGA-GFP TGF-b/SMAD3 reporter, GFP fluorescence, 18 h; TGF-beta stimulated, 500 pg/mL final; also: nearly all actives have a fitted effect of over 65% in size
#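 GFP signal (ex488/em500-530) from TGF-beta-stimulated HEPG2 CAGA-GFP cells, 500 pg/mL final, 18 h at 37 degrees C in DMEM plus 1% FBS, normalized to unstimulated and DMSO-stimulated controls.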
# TDP1 inh: blocks human tyrosyl-DNA phosphodiesterase 1 | Q9NUW8 | recombinant TDP1, AlphaScreen DNA substrate cleavage | Potency, µM (titrated, usually from 130 µM), hits mostly inhibitors | hit rate 0.28% among 350,000; also: nearly all actives have a fitted effect of over 40% in size
# Target sequence (Q9NUW8 whole entry, looked up): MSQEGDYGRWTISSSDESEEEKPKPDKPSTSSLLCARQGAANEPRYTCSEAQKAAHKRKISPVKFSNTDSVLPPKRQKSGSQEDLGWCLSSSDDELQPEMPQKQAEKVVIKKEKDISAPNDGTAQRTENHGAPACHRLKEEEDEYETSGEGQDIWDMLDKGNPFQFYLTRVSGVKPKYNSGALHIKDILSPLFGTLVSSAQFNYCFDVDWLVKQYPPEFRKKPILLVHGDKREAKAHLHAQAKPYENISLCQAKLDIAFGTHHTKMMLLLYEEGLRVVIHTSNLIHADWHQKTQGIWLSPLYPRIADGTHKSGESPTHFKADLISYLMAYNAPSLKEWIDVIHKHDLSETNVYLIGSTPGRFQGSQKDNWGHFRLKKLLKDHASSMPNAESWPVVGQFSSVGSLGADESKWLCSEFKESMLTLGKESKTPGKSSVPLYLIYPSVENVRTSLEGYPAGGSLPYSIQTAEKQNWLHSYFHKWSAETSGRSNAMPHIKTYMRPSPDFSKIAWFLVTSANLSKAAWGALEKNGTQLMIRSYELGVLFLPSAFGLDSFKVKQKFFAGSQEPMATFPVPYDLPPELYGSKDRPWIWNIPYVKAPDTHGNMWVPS
#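 Recombinant E. coli-expressed Tdp1 (1 nM) preincubated with compound 15 min at RT, then 5'-biotin/3'-phosphotyrosine-FITC DNA substrate (15 nM) added for 5 min. AlphaScreen beads (10 ug/ml) added, 10 min RT; tyrosine-FITC cleavage read as signal loss.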
# TDP1 cell CPT: DT40-hTDP1 cell growth loss with CPT | chicken DT40 Tdp1-/-;hTDP1 cells + 20 nM CPT, ATP luminescence, 48 h | Potency, µM (series often up to 46.2 µM), most hits filed as inhibitors | hit rate 12% among 420,000 | AID 686979; also: nearly all actives have a fitted effect of over 55% in size
#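 Chicken DT40 Tdp1-/- cells complemented with human TDP1, 400 cells/well, exposed to compounds plus 20 nM camptothecin for at least 48 h at 37 C; viability read as ATP content by CellTiter-Glo luminescence.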
# Numbers stand for hits; . = inactive; ? = inconclusive; / = no result given; ! = not confirmed by another sample; [ ] = remark or other dose. Rows were chosen to be rich in hits. Some 19% of all compounds tested hit in one or more screens of this group. Unless noted, calls follow the shape of the dose curve; as a rule, active = well fitted curve in the direction sought with a large enough effect; inconclusive = small, poorly fitted or top-dose-only effect, or another doubt; inactive = no such curve, though single readings can be large; an effect the other way counts as inactive or inconclusive.
SMILES,DT40 TDP1 no CPT,HepG2 viability,IL1B secr inh,TGFb SMAD3 inh,TDP1 inh,TDP1 cell CPT
C(#Cc1ccccc1)C[N+]1(CC#Cc2cccc3ccccc23)CCOCC1,4.6µM,.,-84,.,.,6.5µM
Cc1ccc2c(c1)c1c3n2CC(=C2C(=O)OC(C)(C)OC2=O)NC3CCC1 (configuration not stated),21µM,.,.,?,.,21µM
COCCNC(=O)c1ccccc1NC(=O)Nc1ccccc1,.,.,-50,.,.,.
COc1ccc2cc(C3CC(c4ccco4)=NN3S(C)(=O)=O)c(Cl)nc2c1 (configuration not stated),?,.,.,.,.,?
Cc1ccc(-c2nc(S(=O)(=O)c3ccccc3)c(SCC(=O)NCC3CCCO3)o2)cc1 (configuration not stated),23.1µM,.,.,.,.,?
Cc1cnc(-n2ncc(C(=O)N(CCO)C(C)C)c2-c2cccs2)nc1-c1ccc(F)cc1,?,/,/,/,/,.
COCCn1c(=NC(=O)CSC(C)=O)sc2cc(F)ccc21,23µM,.,.,.,.,21µM
N#C/C(=C(/O)c1ccc([N+](=O)[O-])s1)c1nc2ccccc2[nH]1,1µM,.,.,.,.,.
O=C(CSc1cccc[n+]1[O-])c1cc2ccccc2o1,?,.,.,?,.,21µM
CCCCC1=CC2=C(c3ccco3)C(=O)C(C)(OC(=O)c3ccc(OC)cc3)C(=O)C2=CN1CCc1c[nH]c2ccccc12 (configuration not stated),/,/,/,/,.[12.3 µM],/
COc1ccc(Nc2sc(C(=O)c3ccccc3)c(N)c2C(=O)Nc2cc(C)ccc2C)c(OC)c1,?,.,/,?,.,?
COCC1=C(C(=O)OC(C)OC(=O)OC(C)C)N2C(=O)[C@@H](NC(=O)/C(=N\OC)c3csc(N)n3)[C@H]2SC1 (some centres not stated),1.3µM!,.,.,.,/,3.3µM!
COc1ccc(NC(=O)c2cc3c([nH]c2=O)CC(c2ccccc2)CC3=O)cc1 (configuration not stated),.,.,/,.,.,.
CCc1nc2c(OCCc3cccc(OC)c3)cccn2c1N(C=O)Cc1ccccc1,?,.,?,.,/,?
Cc1ccccc1-c1cc(C(=O)N2CCCC2)c2ccccc2n1,?,.,.,.,.,.
Cc1ccc(C(=O)NCC2(c3ccccc3)CCCC2)cc1,12µM,.,.,.,.,12µM
CCC(=O)N1CCc2cc(S(=O)(=O)NCCC(=O)Nc3ccc(C)cc3C)ccc21,23µM,.,/,?,.,?
COc1ccccc1-c1nccc(NC2CCNCC2)n1,.,/,/,/,/,.
COc1cccc(OC)c1OCCN1CCC(C(=O)NC(c2ccc3c(c2)OCO3)c2ccccn2)CC1 (configuration not stated),.,.,.,.,/,.
CCCCOc1ccc(S(=O)(=O)NCc2csc(C)n2)cc1,23.1µM,.,?,.,.,13µM
CC(=O)c1ccc(S(=O)(=O)NC2CC(=O)N(c3ccc(C)c(C)c3)C2)cc1 (configuration not stated),15µM,.,.,.,/,15µM
CN(CCOc1ccc(Cl)cc1)C(=O)c1cccc(S(=O)(=O)N2CCN(c3ccc(F)cc3)CC2)c1,5.17µM,.,.,?,/,7.31µM
Cc1nc(C)c(N)c(=O)[nH]1,.,.,.,.,.,.
CC(=O)NC(c1ccc(F)c(F)c1)c1nc(-c2cccc(F)c2)cs1 (configuration not stated),.,.,.,.,/,20.6µM
CCOC(=O)c1ccc(Nc2cc(C)nc(-c3ccccc3)n2)cc1,5.17µM,.,.,.,/,4.61µM
SMILES,DT40 TDP1 no CPT,HepG2 viability,IL1B secr inh,TGFb SMAD3 inh,TDP1 inh,TDP1 cell CPT
O=C(NCCc1ccccc1)c1ccc2c(c1)N(Cc1ccccc1F)C(=O)c1ccccc1S2=O (configuration not stated),?,.,/,.,.,?
O=C(CC1SC(=Nc2cccc3ccccc23)N(Cc2ccccn2)C1=O)Nc1ccccc1Br (configuration not stated),2.3µM,.,.,.,.,4.6µM
O=C(COc1ccccc1)NC(=S)Nc1cccc2c(O)cccc12,26µM,.,.,?,/,?
Cc1cccc(C2c3[nH]c4ccccc4c3CCN2C(=O)c2ocnc2C)n1 (configuration not stated),?,.,.,.,.,.
CCOC(=O)c1cc(-c2ccccc2)n(CCC(=O)N2CCN(c3ccc(OC)cc3)CC2)c1C,23µM,.,-60,.,.,15µM
CCOc1ccc(NC(=O)N(C2CCCCCC2)C2CCN(C(C)=O)CC2)cc1,.,.,.,.,.,.
COc1ccc(Cc2nc3ccccc3n2CC(=O)N/N=C/c2ccc(C)cc2O)cc1OC,0.65µM,.,.,?,.,2.1µM
COc1ccc(NC(=O)CCCSc2nc(-c3ccco3)cc(C(F)(F)F)n2)cc1,?,.,/,.,.,.
CCOC(=O)C1=C(C)N(C[C@@H]2CC[C@@H](Cc3ccc(-c4ccccc4)cc3)O2)C(=O)NC1c1ccc(-c2ccccc2)cc1 (some centres not stated),?,.,.,.,.,?
N#C/C(=C\c1ccc(Cl)cc1)C(=O)NC1CC1,?,.,?,.,/,.
